Results on 48 compounds are retold here after ChEMBL document CHEMBL3988442, “University of Dundee, Small-Polar-MMV Screening Library” (2021).

For assay [1], the target named is T1, Aspartate--tRNA(Asp/Asn) ligase (Mycobacterium tuberculosis (strain ATCC 25618 / H37Rv)) (UniProt P9WFW3). Further: in the data most compounds retested in dose-response had high values.
T1 sequence (whole entry): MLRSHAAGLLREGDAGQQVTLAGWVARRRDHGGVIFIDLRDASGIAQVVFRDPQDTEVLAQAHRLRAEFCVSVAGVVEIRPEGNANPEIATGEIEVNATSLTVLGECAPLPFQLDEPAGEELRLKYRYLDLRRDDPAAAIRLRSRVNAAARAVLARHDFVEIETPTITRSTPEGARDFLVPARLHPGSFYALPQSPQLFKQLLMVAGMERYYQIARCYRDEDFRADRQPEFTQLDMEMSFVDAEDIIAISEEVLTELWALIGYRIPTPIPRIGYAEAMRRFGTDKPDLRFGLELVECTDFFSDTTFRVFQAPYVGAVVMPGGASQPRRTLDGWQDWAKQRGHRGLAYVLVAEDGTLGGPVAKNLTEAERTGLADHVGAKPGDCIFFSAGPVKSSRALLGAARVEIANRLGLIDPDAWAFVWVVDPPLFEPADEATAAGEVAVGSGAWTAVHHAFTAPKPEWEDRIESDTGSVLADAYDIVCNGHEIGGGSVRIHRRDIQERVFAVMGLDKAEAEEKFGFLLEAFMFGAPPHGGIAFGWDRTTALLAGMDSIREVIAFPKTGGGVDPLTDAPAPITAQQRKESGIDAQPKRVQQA
Description: Assay for Asp RNA synthetase-1 from Mycobacterium tuberculosis. The format is functional. On the set-up: scale not given: direction of the effect not stated beside the values. The conditions noted are these: 30 µM.

Assay [2] addresses Shiga toxin 2 (Escherichia coli O157:H7) (UniProt P09385+P09386). As to the kind of experiment: E. coli 0.157:H7 Shiga Toxin SOP - stx2 screening assay. On the set-up: scale not given: direction of the effect not stated beside the values. Particulars: 30 µM. Format: functional.

`Cc1cnn(CC2CCCN2C(=O)c2cc(C)no2)c1` (stereo unspecified): the results for the Percent Effect in assay [1] and in assay [2] were -4.16% and 16.5%, respectively.
In the same order, the values of `CCn1cnnc1C1CCN(C(=O)C(OC)c2ccccc2)CC1` (stereo unspecified) are -2.71% and 9.67%.
In the same order, the values of `CC(C)c1cc(NC(=O)c2ccc(NC3CC3)nc2)[nH]n1` are -1.67% and -52%.
For the compound `COc1cc(C)ccc1OCCC(=O)N1CCCC1Cn1cccn1` (stereo unspecified), the Percent Effect in assay [1] stood at 2%; in assay [2], 12.8%.
In the same order, the values of `CCc1nc(CN2CCCN(C(=O)CCc3ccco3)CC2)cs1` are -4.26% and -71.2%.
The matching figures for `Cc1nc(CN2C(=O)CC[C@@H]3[C@H]2CCN3C(=O)NC2CC2)cs1`: -0.474% and -11.4%.
In the same order, the values of `CCC(C)(C)NC(=O)CN(C)C(c1cccc(F)c1)c1ccccn1` (stereo unspecified) are -1.18% and 15.1%.
Take `CCc1c(C)nc2cc(C3CCN(Cc4ccccc4F)C3)nn2c1O` (stereo unspecified): the results for the Percent Effect in assay [1] and in assay [2] were 4.45% and -125%, respectively.
The matching figures for `CC(c1ccccc1)n1c(SCC(=O)O)nnc1-c1ccccc1Cl` (stereo unspecified): 1% and 2.71%.
In the same order, the values of `O=C(Cn1cnc(-c2ccccc2)cc1=O)Nc1ccncc1` are -2.03% and -36.3%.
In the same order, the values of `O=C(NCCCO)Nc1cccc(Cl)c1F` are 1.48% and -9.57%.
For the compound `Cn1ccnc1CN1CCC2(CC(=O)N(c3cccc(F)c3)C2)C1` (stereo unspecified), the Percent Effect in assay [1] is 6.19%; in assay [2] it was -33.1%.
For `O=C1CC(c2ccccc2F)c2c(n3ccsc3nc2=O)N1` (stereo unspecified), the results for the Percent Effect in assay [1] and in assay [2] were 1.48% and -23%, respectively.
In the same order, the values of `CC(C)(O)CN1CCN(C(=O)c2cccnc2O)CC1` are -6.95% and 9.08%.
In the same order, the values of `Cc1nnc2n1CCN(CCS(=O)(=O)c1ccccc1)C2` are -4.37% and -6.96%.
In the same order, the values of `COc1ccc(-c2nnc(SCC(=O)NCC(C)C)[nH]2)c(OC)c1` are 6.14% and 6.1%.
`Cc1nnc(N2CCC(CNC(=O)OC(C)(C)C)CC2)c(C#N)c1C`: the results for the Percent Effect in assay [1] and in assay [2] were -0.115% and 34.8%, respectively.
The matching figures for `Cc1cccc(CNC(CN2CCN(C)CC2)c2ccccc2)c1` (stereo unspecified): 3.03% and -5.1%.
For `COc1ccccc1OCCN1CCC(N2CCNC2=O)CC1`, the Percent Effect in assay [1] was -1.95%; in assay [2], 21%.
In the same order, the values of `COCCc1noc(CNCC2CCCN2c2cccnn2)n1` (stereo unspecified) are 4.93% and -3.58%.
The matching figures for `c1ccc(-c2cnc(CN3CCn4c(nnc4C4CC4)C3)o2)cc1`: 0.278% and 23.8%.
The matching figures for `O=C(c1cc[nH]n1)N1CCC(Nc2cccnn2)CC1`: -8.36% and -20.2%.
Take `Cn1ncc(NCc2cccc(COC(C)(C)C)c2)c(Cl)c1=O`: the results for the Percent Effect in assay [1] and in assay [2] were -4.13% and 12%, respectively.
As to `CC(C)c1nc(C2CCCN2CC(=O)N2CCc3ccccc32)no1` (stereo unspecified), the figures for the Percent Effect in assay [1] and in assay [2] were 1.52% and 10.6%, respectively.
The matching figures for `CCn1ncnc1C1CC(=O)NCc2nc3ccccn3c21` (stereo unspecified): -2.72% and 2.83%.
Turning to `Cc1nc(C2CCCN(C(=O)c3cc(Cl)c[nH]3)C2)no1` (stereo unspecified), the values for the Percent Effect in assay [1] and in assay [2] were -3.91% and 0.906%, respectively.
The matching figures for `CCC(C)N(C)S(=O)(=O)c1ccc(CCNC(C)=O)s1` (stereo unspecified): 0.0557% and -17%.
The matching figures for `Cn1cc(C2CCCN2CCCc2nc(-c3cccs3)no2)cn1` (stereo unspecified): 0.756% and 6.08%.
The matching figures for `Cc1nn(C)c(N(C)C)c1CNCCCN(C)S(C)(=O)=O`: -6.1% and -43.8%.
For the compound `Cc1cnn(C2CCCN(C(=O)CCc3nccs3)C2)c1` (stereo unspecified), the values for the Percent Effect in assay [1] and in assay [2] were -2.71% and 20%, respectively.
Take `Cc1ccc(C2C3=C(COC3=O)Nc3[nH]nc(C)c32)cc1C` (stereo unspecified): the Percent Effect in assay [1] is -4.73%; in assay [2] it was -11.4%.
In the same order, the values of `Cn1ncc2c1CN(Cc1cccnc1)CC2COCC1CC1` (stereo unspecified) are 2.03% and -44.8%.
`Cn1ccc2ccnc(CC3CN(C(=O)C4CCC(F)(F)CC4)C3)c21`: the Percent Effect is 0.551% in assay [1] and -23.1% in assay [2].
The matching figures for `Cc1cnn(CC2CCCN2C(=O)c2nccc3ccccc23)c1` (stereo unspecified): 3.06% and 28%.
Take `c1ccc(OC[C@]23COC[C@H]2CN(c2ncccn2)C3)nc1`: the Percent Effect in assay [1] is 1.95%; in assay [2], -23.2%.
In the case of `NC(=O)C1CCN(C(=O)CCn2ccc3cc(Br)ccc32)CC1`, the Percent Effect was found to be 0.306% in assay [1] and 12.4% in assay [2].
In the same order, the values of `Cc1ccc(CC(=O)N2CCCC(c3cc(C)[nH]n3)C2)cn1` (stereo unspecified) are -0.962% and -18.6%.
For the compound `CCC(=O)N1Cc2nccn2CC(CN(C)Cc2cccnc2)C1` (stereo unspecified), the Percent Effect was 7.49% in assay [1] and -5.95% in assay [2].
Regarding `CC(CNCc1ccc(Cl)c(Cl)c1)Oc1ccccn1` (stereo unspecified), the results for the Percent Effect in assay [1] and in assay [2] were -0.523% and -59.8%, respectively.
Turning to `O=C(CSc1nncs1)N1CCN(Cc2ccc(Cl)s2)CC1`, the Percent Effect in assay [1] is -5.38%; in assay [2], -5.37%.
As for `Cc1nc(C)c(C(=O)N2CCC(Nc3cccnc3)CC2)s1`, the Percent Effect in assay [1] was 16.8%; in assay [2], -45.8%.
In the same order, the values of `O=C(NCc1cnc2n1CCN(CC1CC1)CC2)C1CCC1` are -5.77% and 7.18%.
The matching figures for `CC(C(=O)N1CCCN(c2ncccc2C#N)CC1)n1cccn1` (stereo unspecified): -4.27% and 31.7%.
In the same order, the values of `COC(=O)CCc1c(C)nc2cc(O)nn2c1C` are -3.67% and -37.6%.
Consider `CC(=O)N1CCOC(c2cc(N3CC(O)C3)nc(C)n2)C1` (stereo unspecified), for which the results for the Percent Effect in assay [1] and in assay [2] were -3.6% and 6.14%, respectively.
The matching figures for `COc1ccc(CN2CCCC(Cn3nc(C)nc3C)C2)cc1F` (stereo unspecified): 0.335% and -1.86%.
For the compound `COc1ccc(CN(Cc2cncn2C)CC2CCCO2)cc1OC` (stereo unspecified), the Percent Effect in assay [1] came to 4.27%; in assay [2] it was 10.9%.
The matching figures for `CCC(CC)c1cc(CNC(=O)N2CCOCC2CC)on1` (stereo unspecified): -2.19% and 9.7%.
